Assay outcomes deposited in PubChem by National Center for Advancing Translational Sciences (NCATS).
This is a sample that favours compounds with a hit; in the whole collection about 17% have one here.
ATXN2 expr inh – reduces ATXN2 reporter expression in HEK-293 cells; Potency, µM (doses to about 57 µM), for inactives: at the highest dose activity change, negative = inhibition, actives largely listed as inhibitors; 360,000 tested, 0.72% active; HEK-293 ATXN2-luciferase reporter, luminescence, 24 h; further: on the % scale 0 is the no-effect control and ±100 the full control effect; nearly all actives have a fitted effect of over 55% in size
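ATXN2-luciferase reporter cells (luciferase flanked by upstream and downstream ATXN2 gene portions) were treated 24 h at 37 °C with compounds at up to 57 uM. SteadyGlo luminescence gave expression; GF-AFC fluorescence gave viability.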
ATXN viability – viability counter-screen for ATXN expression inhibitors. 400,000 tested, 0.49% active. S2 cells (HEK-293 line with an ATXN2-luciferase reporter) viability, CellTiter-Fluor protease fluorescence, 24 h. AID 651635. Potency, µM (top dose mostly 56.7 µM), usual class: cytotoxic; further: nearly all actives have a fitted effect of over 40% in size
TDP1 cell CPT – growth inhibition of DT40 Tdp1-/-;hTDP1 cells with camptothecin (screen for TDP1 inhibitors); AID 686979; Potency, µM (top dose mostly 46.2 µM), without a hit: top-dose activity change, negative = growth inhibition, most hits filed as inhibitors; 420,000 tested, 12% active; chicken DT40 Tdp1-/-;hTDP1 cells + 20 nM CPT, ATP luminescence, 48 h; further: on the % scale 0 is the no-effect control and ±100 the full control effect; nearly all actives have a fitted effect of over 55% in size
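Chicken DT40 Tdp1-/- cells complemented with human TDP1, 400 cells/well, exposed to compounds plus 20 nM camptothecin for at least 48 h at 37 C; viability read as ATP content by CellTiter-Glo luminescence.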
HepG2 viability – counter-screen for TGF-b inhibitors: cytotoxicity in HepG2 cells; HepG2 CAGA-GFP viability, ATP luminescence, 18 h; Potency, µM (titrated, usually from 46.1 µM), without a hit: at the top dose activity change, negative = cytotoxicity, actives largely listed as cytotoxic; 410,000 tested, 0.76% active; AID 588856
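HepG2 CAGA-GFP cells (1000/well, DMEM with 1% FBS) received compound, then TGF-beta at 500 pg/mL final, and were incubated 18 hours at 37 degrees C. Viability was read by CellTiter-Glo luminescence. Media-only wells were set as complete cell-killing and DMSO as no toxicity.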
DT40 TDP1 no CPT – qHTS for Inhibitors of human tyrosyl-DNA phosphodiesterase 1 (TDP1): qHTS in cells in absence of CPT; DT40 Tdp1-/- hTDP1 cells, no CPT, ATP luminescence, 48 h; Potency, µM (doses to about 46.2 µM), for inactives: at the highest dose activity change, negative = growth inhibition, most hits filed as inhibitors; 420,000 tested, 15% active; further: on the % scale 0 is the no-effect control and ±100 the full control effect; nearly all actives have a fitted effect of over 55% in size
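Growth of hTDP1-complemented DT40 Tdp1-knockout cells is measured by ATP luminescence after at least 48 hr compound exposure at 37 °C, with DMSO substituting for the 20 nM CPT used in the parallel screen.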
TGFb SMAD3 inh – blocks TGF-b signaling; HepG2 CAGA-GFP TGF-b/SMAD3 reporter, GFP fluorescence, 18 h; TGF-beta stimulated, 500 pg/mL final; Potency, µM (doses to about 46.1 µM), inactives show top-dose activity, negative = inhibition, actives largely listed as inhibitors; 410,000 tested, 1.2% active; AID 588855; further: on the % scale 0 is the no-effect control and ±100 the full control effect; nearly all actives have a fitted effect of over 65% in size
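HEPG2 CAGA-GFP cells (1000/well, DMEM with 1% FBS) were pre-incubated 2 h at 37 degrees C, given compound by pin tool, then stimulated with TGF-beta at 500 pg/mL final for 18 h before per-cell GFP fluorescence imaging.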
* marks the source's active call; other numbers are inactive results; i = inactive; ? = inconclusive; . = not tested or not shown; [ ] = dose if it differs, or a comment. The call rests on the fitted dose curve; in most records, active means well fitted curve in the direction sought with a large enough effect; inconclusive means small, poorly fitted or top-dose-only effect, or another doubt; inactive means no such curve, though single readings can be large; an effect the other way counts as inactive or inconclusive. Potency means the concentration at half of the fitted maximal effect.

SMILES | ATXN2 expr inh | ATXN viability | TDP1 cell CPT | HepG2 viability | DT40 TDP1 no CPT | TGFb SMAD3 inh
COc1ccccc1-c1ccc2c(c1)C(C)(Cc1ccc(Cl)cc1)C(=O)N2 (stereo not given) | 1% | i | 2% | 0% | 0% | 6%
Cc1ccc(-n2c(=O)c3ccc(C(=O)NCc4ccccc4Cl)cc3n(Cc3cccc(F)c3)c2=O)cc1 | 4% | i | ? | 4% | ? | 7%
CCN(CC)C(=O)C(=O)Nc1ccc(F)c(Cl)c1 | 31% | i | 16% | 0% | -2% | -1%
CN1CCN(c2oc(-c3ccccc3)nc2S(=O)(=O)c2ccc(Br)cc2)CC1 | -24% | ? | 16µM* | -27% | ? | -20%
O=C1C[C@H](c2ccccc2)Oc2cc(O)cc(O)c21 | . | . | 14% | . | -20% | .
Cc1ccc(CCC(=O)NCc2ccccc2)o1 | 2% | i | -1% | 2% | -13% | 3%
CCN1CCCc2cc(CN(CCN3CCOCC3)C(=S)Nc3cccc(OC)c3)ccc21 | . | i | ? | -48% | 21µM* | ?
CC(C)(C)n1nnnc1C(c1cccs1)N(Cc1cccnc1)Cc1ccco1 (stereo not given) | 6% | i | ? | -19% | ? | -7%
Fc1cccc(NCCc2c[nH]c3ccccc23)n1 | . | ? | -27% | -36% | ? | -29%
COc1cccc(NC(=O)Cn2cc(C=O)c3ccccc32)c1 | -16% | i | 16µM* | -49% | 26µM* | ?
CC(=O)c1cccc(NC(=O)c2sc3nc4n(c(=O)c3c2C)CCCCC4)c1 | 2% | i | ? | -8% | 23µM* | 14%
Cc1ccc(C(C)C)c(OCC(=O)Nc2cc(-c3nc4ccccc4[nH]3)ccc2C)c1 | . | . | 4.6µM* | -48% | 3.7µM* | .
COc1ccc(/C=C/C(=O)OCC(=O)NC2CCCC2)c(OC)c1 | . | i | -28% | 1% | ? | 10%
CCOC(=O)c1c(-c2ccccc2)csc1NC(=O)c1cc2ccccc2oc1=O | -2% | ? | ? | 2% | 16µM* | 13%
COc1cccc(-c2noc(C3CCCN(C(=O)c4ccc(F)cc4F)C3)n2)c1 (stereo not given) | -36% | i | -28% | 23% | -19% | -1%
O=S(=O)(c1cccnc1)N1CCCC(Nc2ccc(F)c(F)c2)C1 (stereo not given) | . | ? | ? | -23% | ? | -1%
COc1ccc(NC(=O)C(C2CC2)n2c(=O)c(-c3ccccc3)nc3ccccc32)cc1 (stereo not given) | . | . | ? | . | 15µM* | .
COc1cc(/C=C/C(=O)OCC(=O)N2CCC(Cc3ccccc3)CC2)ccc1O | -21% | . | ? | -62% | 15µM* | ?
Cc1cccc(C)c1NC(=O)C1CCCN1C(=O)Nc1cccc(F)c1 (stereo not given) | -2% | i | -12% | 1% | -3% | 0%
COc1ccc(OC)c2c1C(=O)CC2C (stereo not given) | . | i | 5% | -7% | -11% | -5%
Cc1nc(C(=O)Nc2ccccc2Cl)cc2c1[nH]c1ccccc12 | -21% | i | ? | 7% | 6.5µM* | -3%
CC(=O)C(Sc1nccc(-c2cccs2)n1)C(C)=O | 16% | i | ? | -20% | 18µM* | 17%
COC(=O)C[C@@H]1C=C[C@H](NC(=O)Nc2cc(F)ccc2F)[C@@H](CO)O1 | . | . | -9% | . | -12% | .
CCOC(=O)c1cc(-c2ccc(F)cc2)n(CCC(=O)Nc2cc(OC)cc(OC)c2)c1C | . | . | 15µM* | -20% | 16µM* | ?
Cn1c(C(=O)N2CCC(C(=O)NCCc3ccc(S(N)(=O)=O)cc3)CC2)cc2sccc21 | . | . | 7% | 6% | -23% | -22%
SMILES | ATXN2 expr inh | ATXN viability | TDP1 cell CPT | HepG2 viability | DT40 TDP1 no CPT | TGFb SMAD3 inh
CC12Cc3ccc4ccccc4c3C=C1C[N+](C)(C)C2 (stereo not given) | -11% | i | -7% | -9% | -21% | 14%
CCOC(=O)c1c(C)[nH]c(C(=O)COC(=O)c2ccc([N+](=O)[O-])o2)c1C | -17% | ? | 16µM* | -44% | 26µM* | 0%
CCOc1ccc(S(=O)(=O)NCc2ccc3c(c2)CCN3C(=O)c2ccc(C)cc2)cc1 | . | . | 13µM* | -27% | 9.2µM* | ?
CCNC(=S)Nc1scc(-c2ccccc2)c1C(=O)OCC | 2% | i | ? | -31% | 23µM* | ?
CCC(/C=C1\Sc2ccc(OC)cc2N1CC)=C\c1sc2ccc(OC)cc2[n+]1CCCS(=O)(=O)[O-] | ? | 22µM* | 3.3µM* | -4% | 1.8µM* | -15%
COc1ccc(NC(=O)c2cc(S(=O)(=O)Nc3ccc(OC)cc3)cs2)cc1 | . | i | ? | -16% | 29µM* | ?
CN(C)C(=O)c1cccc(-c2cccc3nccn23)c1 | 17% | i | ? | 6% | ? | 10%
O=C(/C=C/c1ccc2c(c1)OCO2)c1cccs1 | . | . | 3.3µM* | . | 6µM* | .
CC(C)Sc1nc2c(c(=O)[nH]c(=O)n2C)n1Cc1ccc(Cl)cc1 | -7% | i | ? | -8% | 26µM* | 2%
CCCC(=O)N1CCCC(c2cc(C(=O)NCc3ccc(F)cc3)no2)C1 (stereo not given) | 14% | i | -3% | 3% | -26% | 24%
COC(=O)c1cc(CNC(=O)c2cccc3ccccc23)cc(NC(=O)c2ccccc2OC)c1 | . | ? | 10%[9.04 µM] | . | ? | .
Cc1ccc(C)c(N(CC(=O)NCCc2ccccc2)C(=O)CCC(=O)Nc2ccccn2)c1 | -15% | i | -13% | -34% | -26% | 7%
O=c1c(-c2cccc(Cl)c2)nc2cncnc2n1Cc1ccccc1Cl | . | . | 22% | . | 11% | .
